Reference: PubChem BioAssay AID540335 (Broad Institute, 2011)
Screen size: about 1,300 compounds; about 270 (21%) were called active.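 How the source made its calls: active means dose-dependent rise or fall in viability, either side of zero, with half-maximal concentration at or below a set limit; inconclusive means flat curve at 30 to 70% viability loss, or poor fit; inactive means flat within 30% either way, or potency beyond limit.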 Not all results are given here. Entries with a potency or affinity are not part of this list.

Assay: proliferation inhibition in MITF-low A375 cells – cell-based, cherry-pick samples, set 2, counter-screen for MITF modulator project, dose response (AID 540335);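 further: A375 human melanoma cells which do not depend on MITF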
Details: CellTiter-Glo ATP luminescence, 24 h; series mostly up to 35 µM

| Structure (SMILES) | outcome |
| --- | --- |
| Cn1cccc1C(=O)NC(=O)COC(=O)c1ccc(S(C)(=O)=O)c([N+](=O)[O-])c1 | inactive |
| CS(=O)(=O)c1ccc(C(=O)OCC(=O)NCc2cccs2)cc1[N+](=O)[O-] | inactive |
| O=C(CCl)N1N=C(c2ccco2)CC1c1cccs1 (stereo unspecified) | inactive |
| CC(C)C(=O)N1CCN(c2ccc(NC(=O)c3ccc([N+](=O)[O-])o3)cc2Cl)CC1 | inactive |
| CCCCC[n+]1ccn(C2=C([O-])c3ccccc3C(=O)/C2=N\S(=O)(=O)c2ccccc2)c1 | inactive |
| O=C(Nc1ccc2c(c1)OCCO2)c1coc2ccccc2c1=O | inactive |
| COc1cc(CN2CCC(C(N)=O)CC2)ccc1OCc1ccccc1 | inactive |
| COc1cc(CN2CCC(C(=O)NCCC(C)C)CC2)ccc1OCc1ccccc1 | inactive |
| CCN1CCc2c(sc(NC(=O)c3ccc(S(=O)(=O)N4CCCC4)cc3)c2C(=O)NC)C1 | inactive |
| Cc1ccc(NC(=O)c2cc(N3C(=O)C=CC3=O)ccc2N2CCOCC2)cc1 | inactive |
| O=C(Nc1ccc(S(=O)(=O)NC2=NCCCCC2)cc1)c1ccc([N+](=O)[O-])s1 | inactive |
| Cc1ccc2sc(N(CCCN(C)C)C(=O)c3ccc(S(=O)(=O)N(C)C4CCCCC4)cc3)nc2c1C | inactive |
| Cc1ccc2nc(NC(=O)CCCC(=O)O)sc2c1 | inactive |
| COc1ccc(S(=O)(=O)N2CCCCC2)cc1NC(=O)c1ccc([N+](=O)[O-])o1 | inactive |
| Cn1c(SCC(=O)N/N=C/c2ccc([N+](=O)[O-])s2)nnc1-c1ccccc1 | inactive |
| CC(=O)OCCCNc1cc(Sc2ccc(Cl)cc2)c2nonc2c1[N+](=O)[O-] | inactive |
| CCN1CCCC1CNC(=O)c1ccc2c(c1)NC(=O)/C(=C\c1ccc(OC)c(OC)c1)S2 (stereo unspecified) | inactive |
| COc1cccc(/C=C2/Sc3ccc(C(=O)NCCN4CCCC4)cc3NC2=O)c1 | inactive |
| O=C1Nc2cc(C(=O)NCCN3CCCCCC3)ccc2S/C1=C\c1ccccc1 | inactive |
| CCN1CCCC1CNC(=O)c1ccc2c(c1)NC(=O)/C(=C\c1ccc(C)cc1)S2 (stereo unspecified) | inactive |
| COC(=O)[C@@H]1C[C@]2(OC(=O)c3ccccc3)C=CC(=O)C[C@@H]2N1C(=O)OCc1ccccc1 | inactive |
| COc1ccccc1NS(=O)(=O)c1cccc(C(=O)N/N=C/c2ccc([N+](=O)[O-])o2)c1 | inactive |
| Cc1ccccc1OCC(=O)N/N=C/c1ccc([N+](=O)[O-])o1 | inactive |
| O=C(COc1ccccc1)N/N=C/c1ccc([N+](=O)[O-])o1 | inactive |
| C=Cc1ncc(OC)c2c1[nH]c1ccccc12 | inactive |
| O=[N+]([O-])c1cccc2c(N3CCCC3)ccnc12 | inactive |

| Structure (SMILES) | outcome |
| --- | --- |
| CCN1CCN(c2ccc(NC(=O)c3ccc([N+](=O)[O-])o3)cc2Cl)CC1 | inactive |
| O=C(C[n+]1cccc2ccccc21)c1ccc([N+](=O)[O-])cc1 | inactive |
| Cc1cc(C)n(-c2ccc(C(=O)Nc3ccc(C)c(S(=O)(=O)N4CCOCC4)c3)cc2)n1 | inactive |
| CS(=O)(=O)c1nc(-c2ccc(F)cc2)cc(C(F)(F)F)n1 | inactive |
| CCOC(=O)c1ccc2c(c1)n(CC)c(/C=C/N(C)c1ccccc1)[n+]2CC | inactive |
| CCn1c(/C=C/N(C)c2ccccc2)[n+](CC)c2ccc(Cl)cc21 | inactive |
| Oc1cc(NCCN2CCOCC2)cc2cccnc12 | inactive |
| O=C(N/N=C\c1cc(Br)ccc1O)c1ccc(S(=O)(=O)N2CCCCC2)cc1 | inactive |
| O=C(N/N=C/c1cc(Cl)ccc1O)c1ccncc1 | inactive |
| O=C1c2cc(F)ccc2-n2c1nc1ccccc1c2=O | inactive |
| CCOC(=O)CSC1=NC(=O)/C(=C\c2ccc(Cl)cc2)S1 | inactive |
| O=C(N/N=C/c1ccc(F)cc1)c1c(O)c2ccccc2[nH]c1=O | inactive |
| O=C1/C(=C/c2ccccc2[N+](=O)[O-])COc2ccccc21 | inactive |
| Cc1ccc(-c2cn(-c3ccc(SC(F)F)cc3)c3[n+]2CCC3)cc1 | inactive |
| O=c1c(Cl)c2oc3ccccc3nc-2c2ccccc12 | inactive |
| COc1cccc(-c2nnc3n2N=C(C(C)(C)C)CS3)c1 | inactive |
| O=C(CCl)Nc1ccc(-c2ccccc2)cc1 | inactive |
| COc1ccc(S(=O)(=O)N(C(C)=O)c2ccc(OC(C)=O)c3ccccc23)cc1[N+](=O)[O-] | inactive |
| CS(=O)(=O)c1ccc2nc(NC(=O)c3ccccc3)sc2c1 | inactive |
| CC1=C/C(=N\NC(=S)Nc2cccnc2)CC(C)(C)C1 | inactive |
| O=C(CCl)Nc1cccc(-c2cnc3ccccc3n2)c1 | inactive |
| Nc1nc2ccccc2n1/N=C/c1ccc([N+](=O)[O-])s1 | inactive |
| CC1CN(C(=O)CCC(=O)NCCCN2CCC(Cc3ccccc3)CC2)c2cc(Cl)ccc2O1 (stereo unspecified) | inactive |
| Clc1ccc(-c2c[n+](Cc3cccc(Cl)c3)c3n2CCC3)cc1 | inactive |
| COc1ccc(/C=C2\Sc3ccc(C(=O)NCCN4CCCCCC4)cc3N(C)C2=O)cc1 | inactive |
